# T cruzi growth: T. cruzi intracellular proliferation inhibitors, primary screen, cell-based, beta-gal Tulahuen parasites, NIH3T3 host, luminescence. T. cruzi beta-gal in NIH3T3, GalScreen luminescence, 90 h. AID 624255, 2012. 5.9% of 77,000 active. inhibition, % at 8.34 µM;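 active = mean inhibition above about 93%, with at least 55% of replicates each passing it, limit read from the data, passing the limit was not always enough; inconclusive = only one of those two conditions holds; inactive = neither condition holds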
# C diff HTS: C. difficile growth inhibitors, primary screen, HTS; AID 1259249, 2017; growth activity, negative = inhibition, % at 16 µg/mL (by protocol); 0.25% of 86,000 active; Clostridium difficile clinical isolate growth, OD600, 24 h; stronger effect = lower value;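 active = mean growth activity at or below -80% and every replicate also at or below -80%; inconclusive = mean at or below -80% but some replicate above -80%; inactive = mean growth activity above -80%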;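 also: 0% = DMSO wells and -100% = levofloxacin 16 µg/mL wells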
# Pf Dd2 growth: P. falciparum Dd2 growth inhibitors, primary screen, SYBR Green fluorescence, single dose replicates. 72 h; stronger effect = lower value. activity change, % at 10 µM. 2.3% of 94,000 active; in the data active = activity change below about -80%; inconclusive = no clear call, values can overlap the other calls
# * = called active by the depositor; ? = inconclusive; / = not tested or not shown; ! = not confirmed by another sample. Most compounds without a hit are left out; they make up all but 6.8% or so of the library.
SMILES,T cruzi growth,C diff HTS,Pf Dd2 growth
C[C@@H]1CCCCO[C@H](CN(C)S(=O)(=O)c2ccc(F)cc2)[C@@H](C)CN([C@H](C)CO)C(=O)c2cc(NC(=O)NC3CCCCC3)ccc2O1,28.8,15.0,-25.6
CO[C@H]1CN(C)C(=O)c2ccc(NS(=O)(=O)CC(F)(F)F)cc2OC[C@@H](C)N(Cc2nccs2)C[C@H]1C,25.5,/,-87.6*
COc1ccc(S(=O)(=O)Nc2ccc3c(c2)C(=O)N([C@H](C)CO)C[C@@H](C)[C@@H](CN(C)Cc2ccc(Cl)c(Cl)c2)O3)cc1,72.3,8.1,15.9
O=S(=O)(c1ccccc1F)N1CC[C@H]2[C@H](CO)Nc3ccc(-c4ccc(F)cc4)cc3[C@H]21,90.1,3.6,3.5
C[C@@H]1CN([C@H](C)CO)C(=O)CCCn2cc(nn2)CO[C@@H]1CN(C)Cc1ccc2c(c1)OCCN2C,-0.5,-8.3,9.2
C[C@@H]1CN([C@@H](C)CO)C(=O)c2cc(NC(=O)CCN3CCOCC3)ccc2O[C@H]1CN(C)S(=O)(=O)c1cn(C)cn1,77.7,-3.9,20.7
CCCC(O)C#Cc1cnc2c(c1)C(=O)N([C@H](C)CO)C[C@H](C)[C@H](CN(C)S(=O)(=O)c1ccc(OC)cc1)O2 (stereo partly specified),20.7,2.1,-15.2
C[C@@H]1CCCCO[C@@H](CN(C)Cc2ccc(C(=O)Nc3ccccc3N)cc2)[C@@H](C)CN([C@H](C)CO)C(=O)c2cc(NC(=O)Nc3ccc(C(F)(F)F)cc3)ccc2O1,/,47.2,-82.8*
OC[C@@H]1[C@@H](c2ccc(-c3ccccc3F)cc2)[C@H]2CN(Cc3cncnc3)CCCCN12,46.0,-2.3,-13.0
COCC#Cc1ccc([C@H]2[C@H]3CN(S(=O)(=O)c4ccccc4F)CCCCN3[C@H]2CO)cc1,59.2,5.1,1.8
COCC(=O)N1CCCCN2[C@H](C1)[C@H](c1ccc(-c3ccc(OC)cc3)cc1)[C@@H]2CO,79.4,-0.2,12.2
C[C@H]1CN([C@@H](C)CO)C(=O)c2c(c3ccccc3n2C)-c2ccccc2CO[C@@H]1CN(C)S(=O)(=O)c1ccc(F)cc1,83.2,/,-90.7*
CN(C)CC#Cc1ccc([C@@H]2[C@H]3CN(C(=O)Nc4ccc(F)cc4)CCCCN3[C@H]2CO)cc1,21.2,-4.4,20.5
C[C@@H]1CCCCO[C@H](CN(C)C(=O)c2ccccc2)[C@H](C)CN([C@@H](C)CO)C(=O)c2cc(NC(=O)NC3CCCCC3)ccc2O1,9.7,-3.7,-37.1
O=C(Nc1cc(F)ccc1F)N1CCCCN2[C@H](CO)[C@H](c3ccc(-c4cccnc4)cc3)[C@@H]2C1,61.8,1.7,8.3
C[C@@H]1CCCCO[C@@H](CN(C)Cc2ccc(Cl)c(Cl)c2)[C@@H](C)CN([C@H](C)CO)C(=O)c2cc(NC(=O)Nc3ccccc3)ccc2O1,93.6,1.8,-8.5
CN1CCN(C(=O)C[C@H]2CC[C@H]3[C@@H](COC[C@H](O)CN3Cc3cccc(-c4ccncc4)c3)O2)CC1,70.0,/,-13.8
CO[C@H]1CC[C@H]2CCOc3c(C#N)cccc3C(=O)N(C)C[C@H](C)C(=O)N(C)C[C@H]1O2,-6.8,/,0.7
COc1ccc2c3c([nH]c2c1)[C@H](CO)N(S(C)(=O)=O)CC31CCN(C(=O)Nc2ccccc2)CC1,/,0.1,-82.8*
O=C(C[C@H]1CC[C@H]2[C@@H](COC[C@H](O)CN2C(=O)Nc2ccc(Cl)c(Cl)c2)O1)NCc1ccccc1,51.3,/,-0.6
C[C@H](CO)N1C[C@H](C)[C@H](CN(C)Cc2ccc(C(=O)Nc3ccccc3N)cc2)Oc2c(NS(=O)(=O)c3ccccc3)cccc2C1=O,/,-4.2,-85.7*
C[C@@H]1CN([C@H](C)CO)C(=O)c2c(c3ccccc3n2C)-c2ccccc2CO[C@@H]1CN(C)Cc1cccc2c1OCCCO2,/,16.1,-84.5*
CNC[C@H]1Oc2c(NS(=O)(=O)c3cccs3)cccc2C(=O)N([C@H](C)CO)C[C@H]1C,14.1,-2.6,14.6
COc1ccc2c3c(n(C)c2c1)[C@H](CO)N(C(=O)Nc1ccc(F)cc1)CC31CN(C(=O)c2ccc3c(c2)OCO3)C1,/,2.9,-89.2*
COc1cccc(C(=O)Nc2ccc3c(c2)OC[C@@H](C)N(CCc2ccccc2)C[C@H](C)[C@H](OC)CN(C)C3=O)c1,88.4,/,-40.6
SMILES,T cruzi growth,C diff HTS,Pf Dd2 growth
C[C@H](CO)N1C[C@H](C)[C@H](CN(C)C(=O)Nc2ccc(F)cc2)OCCCC[C@H](C)Oc2ccc(NC(=O)Nc3cccc4ccccc34)cc2C1=O,78.1,2.1,7.8
CO[C@@H]1CN(C)C(=O)c2ccc(NS(=O)(=O)CC(F)(F)F)cc2OC[C@@H](C)N(Cc2nccs2)C[C@H]1C,-5.7,/,-0.6
C[C@H](CO)N1C[C@H](C)[C@H](CN(C)C(=O)CN2CCOCC2)Oc2ncc(C3=CCCC3)cc2C1=O,70.5,3.0,-30.0
CC(=O)Nc1ccc2c(c1)C(=O)N(C)[C@@H]1CC[C@@H](CC(=O)NCC3CC3)O[C@H]1CO2,30.0,1.1,19.3
COc1ccc(NC(=O)Nc2ccc3c(c2)C(=O)N([C@@H](C)CO)C[C@@H](C)[C@@H](CN(C)Cc2ccc4c(c2)OCO4)OCCCC[C@@H](C)O3)cc1,85.3,16.2,-83.0*
C[C@@H]1CN([C@@H](C)CO)C(=O)c2cccc(NS(=O)(=O)c3ccc(F)cc3)c2O[C@@H]1CN(C)Cc1ccc(C(=O)Nc2ccccc2N)cc1,79.0,9.2,-89.7*
CCc1sc(N2[C@H](C#N)[C@H](c3ccccc3-c3ccc(F)cc3)[C@@H]2CO)nc1C,/,-3.9,-15.0
C/C=C/c1ccc2c(c1)O[C@@H](CN(C)C(=O)Nc1cccc(F)c1)[C@H](C)CN([C@H](C)CO)S2(=O)=O,-102.0,2.5,-33.3
C[C@@H]1CN([C@H](C)CO)C(=O)CCCn2cc(nn2)CO[C@H]1CN(C)Cc1ccc(Oc2ccccc2)cc1,-10.9,/,-39.0
C[C@@H]1CCCCO[C@H](CN(C)CC2CCCCC2)[C@H](C)CN([C@@H](C)CO)C(=O)c2cc(NC(=O)Nc3cccc4ccccc34)ccc2O1,120.7,-1.0,-88.1*
C[C@@H]1CCCCO[C@@H](CN(C)CC2CCCCC2)[C@@H](C)CN([C@@H](C)CO)C(=O)c2cc(NC(=O)Nc3cccc4ccccc34)ccc2O1,121.3,-5.0,-82.1*
CN1CCN(C(=O)C[C@@H]2CC[C@@H]3[C@H](COC[C@H](O)CN3C(=O)c3ccc(F)cc3)O2)CC1,-19.7,-1.1,7.5
C[C@@H]1CN([C@H](C)CO)C(=O)c2cccc(NC(=O)CCCCCC(=O)Nc3ccccc3N)c2O[C@H]1CN(C)Cc1ccccc1,/,1.2,-88.2*
CO[C@H]1CN(C)C(=O)c2cc(NC(=O)c3nc4ccccc4s3)ccc2OC[C@@H](C)NC[C@@H]1C,-37.8,/,-87.1*
O=C(C[C@@H]1C=C[C@@H](NC(=O)CCN2CCCCC2)[C@H](CO)O1)Nc1ccccc1,/,0.8,1.7
c1ncc(-c2ccc(C3[C@@H]4CN(Cc5ccc6c(c5)OCO6)C[C@H]3N4)cc2)cn1 (stereo partly specified),/,-3.2,-31.8
Cc1ccc(-c2ccc3c(c2)O[C@@H](CN(C)Cc2cncnc2)[C@@H](C)CN([C@H](C)CO)S3(=O)=O)cc1,/,-6.7,26.6
CN(C)c1ccc2c(c1)[C@H]1C[C@@H](CC(=O)NCc3ccc(Cl)cc3)O[C@@H](CO)[C@H]1O2,42.4,-1.3,-50.2
O=C(NCCCN1CCOCC1)[C@@H]1N[C@@H]2c3ccc(C4=CCCCC4)c(=O)n3C[C@@H]2[C@H]1CO,52.1,-1.7,21.0
